{"source": "PubChem BioAssay", "note": "A number with no mark means an inactive call. The rule behind the calls is not given here.", "data": [{"tested_on": "Aerobactin synthetase IucA (Klebsiella pneumoniae, hypervirulent)", "assay": "IucA enzyme inhibition, biochemical, LOPAC library, absorbance readout (AID 1346212);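 note: 100% = no compound wells and 0% = no enzyme wells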", "settings": "IucA enzyme assay, absorbance (OD) readout; stronger effect = lower value;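 tested at 8 µM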", "units": {"remaining activity": "%"}, "values": [{"smiles": "CC(C)NC[C@H](O)COc1cccc2[nH]ccc12", "remaining activity": 116}, {"smiles": "NC[C@@H]1O[C@H](O[C@H]2[C@@H](O)[C@H](O[C@@H]3[C@@H](O)[C@H](N)C[C@H](N)[C@H]3O[C@H]3O[C@H](CO)[C@@H](O)[C@H](O)[C@H]3N)O[C@@H]2CO)[C@H](N)[C@@H](O)[C@@H]1O", "remaining activity": 104}, {"smiles": "COc1cccc(C(=O)NCCN2CCN(c3ccc(Cl)cc3)CC2)c1", "remaining activity": 124}, {"smiles": "[Li+]", "remaining activity": 102}, {"smiles": "NC(N)=NCc1cccc(I)c1", "remaining activity": 118}, {"smiles": "O=C1NCN(c2ccccc2)C12CCN(CCCC(c1ccc(F)cc1)c1ccc(F)cc1)CC2", "remaining activity": 104}, {"smiles": "CC1=C(C(=O)O)N2C(=O)[C@@H](NC(=O)[C@H](N)C3=CCC=CC3)[C@H]2SC1", "remaining activity": 113}, {"smiles": "COc1cc2nc(N3CCN(C(=O)C4COc5ccccc5O4)CC3)nc(N)c2cc1OC", "note": "(stereo not given)", "remaining activity": 92.2}, {"smiles": "CC(C)NCC(O)COc1ccc(CCOCC2CC2)cc1", "note": "(stereo not given)", "remaining activity": 123}, {"smiles": "CCOC(=O)C1=C(C)NC(C)=C(C(=O)OC)C1c1cccc([N+](=O)[O-])c1", "note": "(stereo not given)", "remaining activity": 112}, {"smiles": "O=C1NC(=O)c2cc(Nc3ccccc3)c(Nc3ccccc3)cc21", "remaining activity": 113}, {"smiles": "C[C@]12C[C@H](O)[C@H]3[C@@H](CCC4=CC(=O)CC[C@@]43C)[C@@H]1CC[C@@H]2C(=O)CO", "remaining activity": 110}, {"smiles": "CC(C)(C)c1ccc(C(O)CCCN2CCC(C(O)(c3ccccc3)c3ccccc3)CC2)cc1", "note": "(stereo not given)", "remaining activity": 101}, {"smiles": "N#C/C(=C\\c1ccc(O)c(O)c1)C(=O)N1CCc2ccccc21", "remaining activity": 107}, {"smiles": "CCCCCCCCCC[Si](C)(C)CCC(=O)NC(Cc1ccc(C)cc1)c1ccccc1", "note": "(stereo not given)", "remaining activity": 116}, {"smiles": "Cc1ccccc1CNc1ncnc2c1ncn2[C@@H]1O[C@H](CO)[C@@H](O)[C@H]1O", "remaining activity": 122}, {"smiles": "CNC(=O)[C@H]1O[C@@H](n2cnc3c(NCc4ccc(N)cc4)ncnc32)[C@H](O)[C@@H]1O", "remaining activity": 119}, {"smiles": "COc1cc(-c2ccc(=O)[nH]n2)ccc1OC(F)F", "remaining activity": 119}, {"smiles": "CCCCCCCCCCCCCCCC(=O)NCCO", "remaining activity": 118}, {"smiles": "Nc1ccc2c3c(cccc13)C(=O)NC2=O", "remaining activity": 112}, {"smiles": "N=C(N)c1ccccc1", "remaining activity": 121}, {"smiles": "O=C1Nc2ccc(I)cc2/C1=C/c1cc(Br)c(O)c(Br)c1", "remaining activity": 113}, {"smiles": "COc1cccc2c1[C@@H]1CN(CCCCn3c(=O)[nH]c4c(sc5ncc(-c6ccccc6)nc54)c3=O)C[C@@H]1CO2", "remaining activity": 98.2}, {"smiles": "Cc1ccc(C(=O)O[C@H](C(=O)O)[C@@H](OC(=O)c2ccc(C)cc2)C(=O)O)cc1", "note": "(tested in a mixture with another compound)", "remaining activity": 112}, {"smiles": "CCCCCCN(CCCCCC)C(=O)Cc1c(-c2ccc(F)cc2)[nH]c2ccccc12", "remaining activity": 97.1}, {"smiles": "CC(=O)N[C@H](C(=O)O)C(C)(C)SN=O", "remaining activity": 117}, {"smiles": "Cc1ccc(=O)n(-c2ccccc2)c1", "remaining activity": 120}, {"smiles": "S=C(S)N1CCCC1", "remaining activity": 83.6}, {"smiles": "COCCOC(=O)C1=C(C)NC(C)=C(C(=O)OC/C=C/c2ccccc2)C1c1cccc([N+](=O)[O-])c1", "note": "(stereo not given)", "remaining activity": 99.8}, {"smiles": "O=C(O)C1(C(=O)O)CCC1.[NH2-].[NH2-].[Pt+2]", "remaining activity": 113}, {"smiles": "O=c1[nH]c2ccccc2n1CCCN1CCN(C(c2ccccc2)c2ccccc2)CC1", "remaining activity": 116}, {"smiles": "CC(C)C(=O)c1c(C(C)C)nn2ccccc12", "remaining activity": 125}, {"smiles": "NCCCCNCCCN", "remaining activity": 107}, {"smiles": "CC(C)(C)c1cc(/C=C(\\C#N)C(N)=S)cc(C(C)(C)C)c1O", "remaining activity": 97.1}, {"smiles": "CNc1ncnc2c1ncn2[C@H]1C[C@H](OP(=O)(O)O)[C@@H](COP(=O)(O)O)O1", "remaining activity": 124}, {"smiles": "N[C@@H](Cc1c[nH]c2ccc(O)cc12)C(=O)O", "remaining activity": 99.1}, {"smiles": "COc1cccc(OC)c1OCCNCC1COc2ccccc2O1", "note": "(stereo not given)", "remaining activity": 105}, {"smiles": "COC1(C2=NCCN2)COc2ccccc2O1", "note": "(stereo not given)", "remaining activity": 105}, {"smiles": "C[C@H]1C[C@H]2[C@@H]3CCC4=CC(=O)C=C[C@]4(C)[C@@]3(F)[C@@H](O)C[C@]2(C)[C@@]1(O)C(=O)CO", "remaining activity": 114}, {"smiles": "CCCCN1CCC(n2c(=O)[nH]c3ccccc32)CC1", "remaining activity": 110}]}]}
